Records with an inconclusive call do not appear. The source made the active and inactive calls. Rule for the calls, unless noted: active = hit-call score of the fitted dose curve at least 0.9, where 1 is the maximum; inactive = score below 0.9.
Experiments:
[1] = molecular target: Paired box protein Pax-6 (Homo sapiens) (UniProt P26367); test: ATG_Pax6_CIS: Attagene CIS-FACTORIAL HepG2 Assay for human Paired Box 6 (PAX6) (AID 2282956); settings: HepG2 CIS-FACTORIAL PAX6 reporter transcription, RNA readout; actives raise or lower the signal
Sequence of Paired box protein Pax-6 (Homo sapiens) (P26367 whole entry, looked up): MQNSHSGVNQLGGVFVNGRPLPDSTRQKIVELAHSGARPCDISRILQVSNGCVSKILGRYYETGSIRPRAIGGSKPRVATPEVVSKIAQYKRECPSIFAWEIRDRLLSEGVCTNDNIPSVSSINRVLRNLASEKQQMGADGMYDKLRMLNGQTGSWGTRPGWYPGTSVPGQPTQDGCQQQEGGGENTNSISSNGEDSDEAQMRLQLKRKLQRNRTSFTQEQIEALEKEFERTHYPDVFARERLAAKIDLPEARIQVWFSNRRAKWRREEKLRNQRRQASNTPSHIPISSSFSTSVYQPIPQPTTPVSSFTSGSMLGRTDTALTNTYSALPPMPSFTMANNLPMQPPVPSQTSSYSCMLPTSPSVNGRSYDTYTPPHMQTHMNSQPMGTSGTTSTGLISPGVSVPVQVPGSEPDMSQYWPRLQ
Outline: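 Fluorescent RT-PCR products separated by capillary electrophoresis report PAX6-linked promoter mRNA in HepG2 cells 24 h post-dose. Curves fitted bidirectionally, DMSO as negative control.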

[2] = ATG_PXRE_CIS: Attagene CIS-FACTORIAL HepG2 Assay for human Pregnane X Receptor Element (PXRE) (AID 2282957); settings: HepG2 Attagene CIS-FACTORIAL PXRE reporter, mRNA; actives raise or lower the signal
Outline: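 Read-out: fluorescence of reporter-specific RT-PCR products resolved by capillary electrophoresis, fitted bidirectionally relative to DMSO. Human HepG2 liver cells carried transfected cis-promoter reporter units and were exposed to chemicals for 24 h.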

[3] = ATG_PPRE_CIS: Attagene CIS-FACTORIAL HepG2 Assay for human Peroxisome Proliferator-activated Response Element (PPRE) (AID 2282958); settings: HepG2 PPRE cis-element reporter, Attagene transcription factor profiling; actives raise or lower the signal
Outline: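 DMSO served as negative control and baseline for bidirectional curve fitting. Signal came from PPRE-regulated reporter mRNA in HepG2 cells, measured 24 h post-dosing by RT-PCR, 6-FAM primer extension and capillary electrophoresis.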

[4] = ATG_RORE_CIS: Attagene CIS-FACTORIAL HepG2 Assay for human RAR-related Orphan Receptor Element (RORE) (AID 2282959); settings: HepG2 Attagene cis-factorial RORE reporter, mRNA; actives raise or lower the signal
Outline: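 Transfect HepG2 with MRTUs; treat 24 h; extract RNA; RT with oligo(dT); PCR with reporter-specific primers; 6-FAM primer extension; HpaI digest 2 h at 37 C; capillary electrophoresis. Fit vs DMSO, bidirectional.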

[5] = ATG_Sox_CIS: Attagene CIS-FACTORIAL HepG2 Assay for human SRY-box transcription factor (SOX) (AID 2282960); settings: HepG2 Attagene cis-factorial SOX reporter, mRNA; actives raise or lower the signal
Outline: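 Fluorescence-labelled cDNA fragments from reporter transcripts, sized by CE, give the signal. Cells: HepG2, transiently transfected with cis-regulated reporter units. Exposure 24 h; DMSO negative control; bidirectional curve fitting.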

[6] = molecular target: Transcription factor Sp1 (Homo sapiens) (UniProt P08047); test: ATG_Sp1_CIS: Attagene CIS-FACTORIAL HepG2 Assay for human Specificity Protein 1 (Sp1) (AID 2282961); settings: HepG2 Sp1 cis-reporter transcription, actives raise or lower the signal
Sequence of Transcription factor Sp1 (Homo sapiens) (P08047 whole entry, looked up): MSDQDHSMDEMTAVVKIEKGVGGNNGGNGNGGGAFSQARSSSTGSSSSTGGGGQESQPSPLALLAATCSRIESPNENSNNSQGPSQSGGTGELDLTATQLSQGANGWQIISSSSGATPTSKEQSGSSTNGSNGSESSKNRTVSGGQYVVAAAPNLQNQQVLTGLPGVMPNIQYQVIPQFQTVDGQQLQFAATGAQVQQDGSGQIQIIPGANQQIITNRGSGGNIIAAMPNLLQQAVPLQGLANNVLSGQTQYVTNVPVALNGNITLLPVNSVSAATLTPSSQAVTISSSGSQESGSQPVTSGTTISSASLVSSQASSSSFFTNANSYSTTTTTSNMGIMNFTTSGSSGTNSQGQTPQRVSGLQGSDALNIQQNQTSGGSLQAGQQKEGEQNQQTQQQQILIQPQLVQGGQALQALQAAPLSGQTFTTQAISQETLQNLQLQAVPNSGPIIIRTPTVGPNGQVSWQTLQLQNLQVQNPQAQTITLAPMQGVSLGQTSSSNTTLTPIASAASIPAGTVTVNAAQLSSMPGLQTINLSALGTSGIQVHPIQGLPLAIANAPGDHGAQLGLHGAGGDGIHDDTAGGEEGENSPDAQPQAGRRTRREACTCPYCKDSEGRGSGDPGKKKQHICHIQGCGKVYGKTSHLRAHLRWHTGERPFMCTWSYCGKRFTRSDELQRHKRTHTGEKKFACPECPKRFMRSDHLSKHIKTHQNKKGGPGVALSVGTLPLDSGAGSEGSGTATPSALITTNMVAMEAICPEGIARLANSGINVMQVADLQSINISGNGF
Outline: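 Chemicals are dosed onto HepG2 cells transfected with multiple cis-promoter reporter constructs, and after 24 h reporter RNA is reverse-transcribed, PCR-amplified and resolved by capillary electrophoresis for fluorescence quantitation; activity is scored up or down against DMSO.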

[7] = molecular target: Signal transducer and activator of transcription 3 (Homo sapiens) (UniProt P40763); test: ATG_STAT3_CIS: Attagene CIS-FACTORIAL HepG2 Assay for human Signal Transducer and Activator of Transcription 3 (STAT3) (AID 2282963); settings: HepG2, Attagene cis-factorial STAT3 reporter transcription; actives raise or lower the signal
Sequence of Signal transducer and activator of transcription 3 (Homo sapiens) (P40763 whole entry, looked up): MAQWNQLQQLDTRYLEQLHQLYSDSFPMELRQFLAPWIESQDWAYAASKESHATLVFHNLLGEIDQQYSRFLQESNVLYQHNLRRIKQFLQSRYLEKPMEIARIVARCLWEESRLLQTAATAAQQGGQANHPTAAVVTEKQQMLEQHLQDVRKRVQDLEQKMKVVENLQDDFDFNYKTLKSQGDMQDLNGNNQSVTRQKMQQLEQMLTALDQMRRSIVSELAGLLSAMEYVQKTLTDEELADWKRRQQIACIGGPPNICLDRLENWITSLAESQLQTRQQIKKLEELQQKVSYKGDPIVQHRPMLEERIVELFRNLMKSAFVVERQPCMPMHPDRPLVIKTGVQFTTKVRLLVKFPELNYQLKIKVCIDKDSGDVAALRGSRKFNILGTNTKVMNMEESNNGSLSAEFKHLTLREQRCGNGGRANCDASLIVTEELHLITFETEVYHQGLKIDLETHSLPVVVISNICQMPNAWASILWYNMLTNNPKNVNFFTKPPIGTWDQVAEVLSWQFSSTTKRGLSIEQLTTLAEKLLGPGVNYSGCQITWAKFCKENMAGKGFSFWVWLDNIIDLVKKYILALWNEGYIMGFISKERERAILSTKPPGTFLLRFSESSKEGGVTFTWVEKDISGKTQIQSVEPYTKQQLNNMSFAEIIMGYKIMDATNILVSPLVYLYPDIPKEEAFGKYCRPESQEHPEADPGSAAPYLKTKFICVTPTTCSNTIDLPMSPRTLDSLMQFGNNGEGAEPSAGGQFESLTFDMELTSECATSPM
Outline: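 Uses human liver HepG2 transiently carrying cis-regulated reporter transcription units. Following 24 h dosing, reporter mRNA induction was detected by RT-PCR and capillary electrophoresis, analysed bidirectionally versus DMSO.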

[8] = ATG_TA_CIS: Attagene CIS-FACTORIAL HepG2 Assay for human TA Basal Promoter (AID 2282964); settings: HepG2 Attagene CIS-factorial TA basal promoter reporter; actives raise or lower the signal
Outline: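 Transient MRTU transfection of HepG2 preceded 24 h compound exposure. Reporter mRNA levels were then read by RT-PCR with capillary electrophoresis, and this background-control endpoint was fitted bidirectionally to DMSO.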

[9] = ATG_TCF_b_cat_CIS: Attagene CIS-FACTORIAL HepG2 Assay for human T-Cell-Factor with beta-catenin (TCF/b-cat) (AID 2282965); settings: HepG2 TCF/beta-catenin cis-reporter transcription, actives raise or lower the signal
Outline: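 Using capillary electrophoresis as the read-out, labelled reporter cDNA fragments from transiently transfected HepG2 were sized and quantified. Exposure lasted 24 hours; activity in either direction was referenced to DMSO.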

[10] = ATG_TAL_CIS: Attagene CIS-FACTORIAL HepG2 Assay for human TAL Basal Promoter (AID 2282966); settings: HepG2 Attagene cis-factorial TAL promoter reporter; actives raise or lower the signal;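 note: background control endpoint measuring basal TAL promoter reporter mRNA not a specific factor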
Outline: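 HepG2, transient MRTU transfection, 24 h compound exposure; RNA → oligo(dT) RT → PCR → 6-FAM primer extension → HpaI digest → CE fluorescence. Bidirectional curve fit vs DMSO. Background-control readout.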

[11] = ATG_TGFb_CIS: Attagene CIS-FACTORIAL HepG2 Assay for human Transforming Growth Factor (TGF) (AID 2282967); settings: HepG2 Attagene CIS TGFb reporter, mRNA transcription; actives raise or lower the signal
Outline: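 After a 24-hour incubation with compound, transfected HepG2 cells were lysed for RNA; reporter cDNA was amplified, fluorescently end-labeled and separated by CE. DMSO served as baseline for bidirectional fits.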

[12] = molecular target: X-box-binding protein 1 (Homo sapiens) (UniProt P17861); test: ATG_Xbp1_CIS: Attagene CIS-FACTORIAL HepG2 Assay for human X-box Binding Protein 1 (XBP1) (AID 2282972); settings: HepG2 XBP1 cis-element reporter, Attagene multiplex; actives raise or lower the signal
Sequence of X-box-binding protein 1 (Homo sapiens) (P17861 whole entry, looked up): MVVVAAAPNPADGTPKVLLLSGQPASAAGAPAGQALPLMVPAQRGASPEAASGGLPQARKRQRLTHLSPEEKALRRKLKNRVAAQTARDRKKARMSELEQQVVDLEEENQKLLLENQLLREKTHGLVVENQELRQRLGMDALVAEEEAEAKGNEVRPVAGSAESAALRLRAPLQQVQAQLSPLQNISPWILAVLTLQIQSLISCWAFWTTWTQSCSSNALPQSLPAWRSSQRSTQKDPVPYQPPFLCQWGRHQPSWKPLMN
Outline: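 Multiplexed cis-reporter readout in transfected HepG2 liver cells. Exposure lasted 24 hours. Activity in either direction was fitted against DMSO as negative control and baseline.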

[13] = ATG_M_19_TRANS: Attagene TRANS-FACTORIAL HepG2 Assay for M19 Transcription Factor (Internal Marker) (AID 2282974; active = hit-call score of the fitted dose curve at least 0.9, where 1 is the maximum); settings: HepG2 Attagene TRANS-FACTORIAL M19 internal marker reporter
Outline: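 Multiplexed TRANS format: HepG2 liver cells bearing transient GAL4-UAS reporter units, chemical treatment 24 h, reporter transcripts quantified by RT-PCR plus capillary electrophoresis. DMSO defines baseline.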

[14] = ATG_GAL4_TRANS: Attagene TRANS-FACTORIAL HepG2 Assay for GAL4 (Internal Marker) (AID 2282976; active = hit-call score of the fitted dose curve at least 0.9, where 1 is the maximum); settings: HepG2 Attagene TRANS GAL4 internal marker reporter
Outline: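 RT-PCR/capillary electrophoresis readout of reporter mRNA. HepG2, transient MRTU transfection (GAL4-UAS reporters), 24 h compound exposure. Background-control endpoint, positive direction vs DMSO baseline.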

[15] = molecular target: Glucocorticoid receptor (Homo sapiens) (UniProt P04150); test: ATG_GR_TRANS: Attagene TRANS-FACTORIAL HepG2 Assay for human Glucocorticoid Receptor (GR) (AID 2282978; active = hit-call score of the fitted dose curve at least 0.9, where 1 is the maximum;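 note: activators score as hits since higher reporter transcript over DMSO is fitted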); settings: HepG2 Attagene TRANS GR reporter, mRNA transcription
Sequence of Glucocorticoid receptor (Homo sapiens) (P04150 whole entry, looked up, the tested form may be a part): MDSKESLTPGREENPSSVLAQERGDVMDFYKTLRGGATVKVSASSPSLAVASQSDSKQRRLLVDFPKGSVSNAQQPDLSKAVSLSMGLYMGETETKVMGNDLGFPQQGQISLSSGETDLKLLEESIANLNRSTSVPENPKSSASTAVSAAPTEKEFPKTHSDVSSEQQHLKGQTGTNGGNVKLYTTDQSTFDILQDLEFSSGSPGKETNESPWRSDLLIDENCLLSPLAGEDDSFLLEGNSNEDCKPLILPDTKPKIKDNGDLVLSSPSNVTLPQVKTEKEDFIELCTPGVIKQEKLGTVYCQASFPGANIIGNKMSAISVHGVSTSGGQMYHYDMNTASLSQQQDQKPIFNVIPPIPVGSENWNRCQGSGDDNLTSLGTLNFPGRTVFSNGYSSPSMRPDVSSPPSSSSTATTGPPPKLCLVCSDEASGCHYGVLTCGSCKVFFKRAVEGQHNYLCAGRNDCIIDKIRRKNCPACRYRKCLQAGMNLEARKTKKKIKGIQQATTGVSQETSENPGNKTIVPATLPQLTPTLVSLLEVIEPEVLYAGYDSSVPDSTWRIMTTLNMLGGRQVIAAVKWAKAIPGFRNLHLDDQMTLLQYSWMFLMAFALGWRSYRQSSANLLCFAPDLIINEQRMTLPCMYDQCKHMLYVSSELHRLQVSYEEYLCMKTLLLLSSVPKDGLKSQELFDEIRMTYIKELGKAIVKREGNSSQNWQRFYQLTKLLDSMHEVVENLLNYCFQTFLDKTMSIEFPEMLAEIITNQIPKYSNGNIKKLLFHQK
Outline: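 Transiently transfected HepG2 cells express chimeric NR-GAL4 proteins acting on GAL4-UAS reporter units. Compounds are applied for 24 h. mRNA induction over DMSO is measured by capillary electrophoresis.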

[16] = ATG_SREBP_CIS: Attagene CIS-FACTORIAL HepG2 Assay for human Sterol Regulatory Element Binding (SREBP) (AID 2282962); settings: HepG2 Attagene cis-factorial SREBP reporter, mRNA; actives raise or lower the signal
Outline: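 Endogenous factor activity is measured in HepG2 through multiplexed reporter units under cis-element control. Following a 24 h incubation, reporter transcripts are reverse-transcribed, PCR-amplified and sized by capillary electrophoresis; activity is fitted in both directions relative to DMSO.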

[17] = ATG_VDRE_CIS: Attagene CIS-FACTORIAL HepG2 Assay for human Vitamin D Receptor Element (VDRE) (AID 2282968); settings: HepG2 VDRE cis-reporter transcription, actives raise or lower the signal
Outline: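 Transfected HepG2 reporter cells, chemical treatment 24 h. RNA isolated, cDNA amplified with reporter-specific primers, products analysed by capillary electrophoresis. Endpoint fitted in both directions versus DMSO.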

[18] = molecular target: Steroid hormone receptor ERR1 (Homo sapiens) (UniProt P11474); test: ATG_ERRa_TRANS: Attagene TRANS-FACTORIAL HepG2 Assay for human Estrogen-Related Receptor alpha (ERRa) (AID 2282971; active = hit-call score of the fitted dose curve at least 0.9, where 1 is the maximum); settings: HepG2 Attagene TRANS reporter, ERRa transactivation
Sequence of Steroid hormone receptor ERR1 (Homo sapiens) (P11474 whole entry, looked up, the tested form may be a part): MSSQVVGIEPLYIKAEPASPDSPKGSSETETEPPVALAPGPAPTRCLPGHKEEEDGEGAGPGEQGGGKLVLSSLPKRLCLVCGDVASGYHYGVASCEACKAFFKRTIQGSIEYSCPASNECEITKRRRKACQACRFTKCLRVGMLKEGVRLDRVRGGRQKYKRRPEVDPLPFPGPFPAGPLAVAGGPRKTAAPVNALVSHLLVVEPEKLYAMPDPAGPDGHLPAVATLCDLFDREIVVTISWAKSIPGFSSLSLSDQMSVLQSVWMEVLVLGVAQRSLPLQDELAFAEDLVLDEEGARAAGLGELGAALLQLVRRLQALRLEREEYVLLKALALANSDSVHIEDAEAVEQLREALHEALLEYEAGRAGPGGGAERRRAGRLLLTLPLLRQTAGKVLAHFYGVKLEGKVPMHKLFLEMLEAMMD
Outline: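 Transfected HepG2, 24 h dosing, ERRa-Gal4 chimera driving GAL4-UAS reporter. Readout: reporter mRNA via RT-PCR plus capillary electrophoresis (fluorescence). Positive direction vs DMSO control.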

[19] = molecular target: Estrogen-related receptor gamma (Homo sapiens) (UniProt P62508); test: ATG_ERRg_TRANS: Attagene TRANS-FACTORIAL HepG2 Assay for human Estrogen-Related Receptor gamma (ERRg) (AID 2282977; active = hit-call score of the fitted dose curve at least 0.9, where 1 is the maximum;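 note: hits increase reporter signal over DMSO so potencies reflect activators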); settings: HepG2 Attagene TRANS reporter, ERRg transactivation
Sequence of Estrogen-related receptor gamma (Homo sapiens) (P62508 whole entry, looked up, the tested form may be a part): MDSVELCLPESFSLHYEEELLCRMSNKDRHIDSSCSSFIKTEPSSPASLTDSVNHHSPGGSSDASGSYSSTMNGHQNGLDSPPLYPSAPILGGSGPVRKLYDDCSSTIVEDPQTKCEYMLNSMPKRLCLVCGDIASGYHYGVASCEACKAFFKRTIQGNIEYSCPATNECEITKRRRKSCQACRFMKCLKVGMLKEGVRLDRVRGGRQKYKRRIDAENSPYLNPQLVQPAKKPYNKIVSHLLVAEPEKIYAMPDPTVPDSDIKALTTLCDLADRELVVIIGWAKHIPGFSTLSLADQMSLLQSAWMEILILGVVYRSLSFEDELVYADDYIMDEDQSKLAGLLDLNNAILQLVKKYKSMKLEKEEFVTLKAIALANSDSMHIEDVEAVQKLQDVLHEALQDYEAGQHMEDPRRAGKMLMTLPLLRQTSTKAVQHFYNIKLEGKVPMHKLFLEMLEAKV
Outline: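 Exogenous NR-Gal4 chimera activity was assessed in HepG2 cells bearing transfected GAL4-UAS reporters. After 24 h dosing, total RNA underwent RT-PCR, fluorescent primer extension and HpaI digestion before capillary electrophoresis, with gain of signal scored against DMSO.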

[20] = molecular target: Nuclear receptor subfamily 1 group I member 3 (Homo sapiens) (UniProt Q14994); test: ATG_CAR_TRANS: Attagene TRANS-FACTORIAL HepG2 Assay for human Constitutive Androstane Receptor (CAR) (AID 2282969; active = hit-call score of the fitted dose curve at least 0.9, where 1 is the maximum;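 note: activators raise reporter mRNA above DMSO so AC50 marks induction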); settings: HepG2 Attagene TRANS-FACTORIAL CAR reporter
Sequence of Nuclear receptor subfamily 1 group I member 3 (Homo sapiens) (Q14994 whole entry, looked up, the tested form may be a part): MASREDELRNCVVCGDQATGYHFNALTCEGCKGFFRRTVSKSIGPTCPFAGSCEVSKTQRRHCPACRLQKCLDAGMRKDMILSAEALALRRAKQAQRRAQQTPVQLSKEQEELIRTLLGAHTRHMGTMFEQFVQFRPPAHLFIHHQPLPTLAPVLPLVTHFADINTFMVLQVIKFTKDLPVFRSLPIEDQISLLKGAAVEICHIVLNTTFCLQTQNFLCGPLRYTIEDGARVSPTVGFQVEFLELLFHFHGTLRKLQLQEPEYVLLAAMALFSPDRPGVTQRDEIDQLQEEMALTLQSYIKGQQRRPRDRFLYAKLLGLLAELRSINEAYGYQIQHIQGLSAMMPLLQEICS
Outline: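 Steps: transient transfection of HepG2 with multiple GAL4-UAS reporter units; 24 h compound incubation; RNA isolation, RT-PCR, 6-FAM primer extension, HpaI digest; capillary electrophoresis. Gain-of-signal relative to DMSO negative control.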

C=C(C)C(=O)OCC(CC)(COC(=O)C(=C)C)COC(=O)C(=C)C
outcome [1]: inactive
AC50 [2]: 10.6 µM (active)
outcome [3]: inactive
outcome [4]: inactive
outcome [5]: inactive
outcome [6]: inactive
outcome [7]: inactive
outcome [8]: inactive
outcome [9]: inactive
outcome [10]: inactive
outcome [11]: inactive
outcome [12]: inactive
outcome [13]: inactive
outcome [14]: inactive
outcome [15]: inactive

c1ccc2cc(Nc3ccc(Nc4ccc5ccccc5c4)cc3)ccc2c1
outcome [1]: inactive
outcome [2]: inactive
outcome [3]: inactive
AC50 [4]: 5.31 µM (active)
outcome [5]: inactive
outcome [6]: inactive
outcome [16]: inactive
outcome [7]: inactive
outcome [8]: inactive
outcome [10]: inactive
outcome [11]: inactive
outcome [17]: inactive
outcome [18]: inactive
outcome [12]: inactive
outcome [13]: inactive
outcome [14]: inactive
outcome [19]: inactive
outcome [15]: inactive

CCCCOCC
outcome [1]: inactive
outcome [2]: inactive
outcome [3]: inactive
outcome [4]: inactive
outcome [5]: inactive
outcome [6]: inactive
outcome [7]: inactive
outcome [10]: inactive
outcome [11]: inactive
outcome [12]: inactive
outcome [13]: inactive
outcome [14]: inactive
outcome [19]: inactive

CC1CCC(C(C)C)C(O)C1 (stereo not given)
outcome [1]: inactive
outcome [2]: inactive
outcome [3]: inactive
outcome [4]: inactive
outcome [5]: inactive
outcome [6]: inactive
outcome [16]: inactive
outcome [7]: inactive
outcome [8]: inactive
outcome [11]: inactive
outcome [17]: inactive
outcome [14]: inactive

CCCCC(CC)COC(C)=O (stereo not given)
outcome [1]: inactive
outcome [2]: inactive
outcome [3]: inactive
outcome [4]: inactive
outcome [5]: inactive
outcome [6]: inactive
outcome [7]: inactive
outcome [8]: inactive
outcome [9]: inactive
outcome [10]: inactive
outcome [11]: inactive
outcome [20]: inactive
outcome [18]: inactive
outcome [12]: inactive
outcome [13]: inactive

COC(C)(C)CCO
outcome [1]: inactive
outcome [2]: inactive
outcome [3]: inactive
outcome [4]: inactive
outcome [5]: inactive
outcome [6]: inactive
outcome [16]: inactive
outcome [7]: inactive
outcome [9]: inactive
outcome [10]: inactive
outcome [11]: inactive
outcome [17]: inactive
outcome [12]: inactive
outcome [13]: inactive
outcome [14]: inactive
outcome [19]: inactive
outcome [15]: inactive

C#CC(C)(O)CC(C)C (stereo not given)
outcome [1]: inactive
outcome [2]: inactive
outcome [3]: inactive
outcome [4]: inactive
outcome [5]: inactive
outcome [6]: inactive
outcome [16]: inactive
outcome [7]: inactive
outcome [9]: inactive
outcome [10]: inactive
outcome [11]: inactive
outcome [17]: inactive
outcome [20]: inactive
outcome [18]: inactive
outcome [13]: inactive

CC/C=C\CC/C=C/CO
outcome [1]: inactive
AC50 [2]: 27.3 µM (active)
outcome [3]: inactive
outcome [4]: inactive
outcome [5]: inactive
outcome [6]: inactive
outcome [16]: inactive
outcome [7]: inactive
outcome [8]: inactive
outcome [10]: inactive
outcome [11]: inactive
outcome [12]: inactive
outcome [13]: inactive
outcome [14]: inactive
outcome [19]: inactive

CCOC(=O)CC(C)O (stereo not given)
outcome [1]: inactive
outcome [2]: inactive
outcome [3]: inactive
outcome [4]: inactive
outcome [5]: inactive
outcome [6]: inactive
outcome [16]: inactive
outcome [7]: inactive
outcome [8]: inactive
outcome [10]: inactive
outcome [11]: inactive
outcome [12]: inactive
outcome [13]: inactive
outcome [14]: inactive
outcome [15]: inactive

CCCCCC(C)=O
outcome [1]: inactive
outcome [2]: inactive
outcome [3]: inactive
outcome [4]: inactive
outcome [5]: inactive
outcome [6]: inactive
outcome [7]: inactive
outcome [8]: inactive
outcome [9]: inactive
outcome [11]: inactive
outcome [17]: inactive
outcome [12]: inactive
outcome [13]: inactive
outcome [14]: inactive
outcome [19]: inactive
outcome [15]: inactive

CCO/C=C1\N=C(c2ccccc2)OC1=O
outcome [1]: inactive
AC50 [2]: 63.8 µM (active)
outcome [3]: inactive
outcome [4]: inactive
outcome [5]: inactive
outcome [6]: inactive
outcome [16]: inactive
outcome [7]: inactive
outcome [9]: inactive
outcome [10]: inactive
outcome [11]: inactive
outcome [12]: inactive
outcome [13]: inactive
outcome [15]: inactive

O=C1OC2(c3ccccc31)c1ccc(O)c(Br)c1Oc1c2ccc(O)c1Br
outcome [1]: inactive
AC50 [2]: 15.9 µM (active)
outcome [3]: inactive
outcome [4]: inactive
outcome [5]: inactive
outcome [6]: inactive
outcome [16]: inactive
outcome [7]: inactive
outcome [8]: inactive
outcome [9]: inactive
outcome [11]: inactive
outcome [12]: inactive
outcome [15]: inactive

CCCCCCOCCOCCO
outcome [1]: inactive
outcome [2]: inactive
outcome [3]: inactive
outcome [4]: inactive
outcome [5]: inactive
outcome [6]: inactive
outcome [7]: inactive
outcome [8]: inactive
outcome [9]: inactive
outcome [11]: inactive
outcome [12]: inactive
outcome [13]: inactive
